# Measurements reported in PubChem BioAssay.
# Active and inactive are the calls of the source.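 Rule for the calls, unless noted: active = inhibition at or above 50% at 10 µM; inactive = inhibition below 50%.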 Where a SMILES comes first, the peptide text is derived from it. The star is where a group is joined. Boc = CC(C)(C)OC(=O)*
# Tests used:
# [1] = inhibitors of TNFa-induced NFkB p65 translocation, primary screen, imaging, HUVEC, MLSMR starter and 10KST1 sets (AID 438;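 active = inhibition above 20% together with a positive visual image hit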;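 note: compound added about 3h40 before a 20 min TNFalpha stimulation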;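 for inhibition: signal is the nuclear over cytoplasmic p65 intensity ratio per well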); conditions: HUVEC TNFa-induced p65 nuclear translocation; cell count: measured here: nuclei count (cytotoxicity indicator), at 2.08 µM; inhibition: at 2 µM, stronger effect = higher value, 0% TNFa-plus-vehicle, 100% no-TNFa wells
# [2] = inhibitors of mutant huntingtin aggregation, primary screen, imaging, exon1htt(103Q)mCFP cells, high-content imaging (AID 483;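 active = visual image review flags a hit and inhibition of aggregation exceeds 20%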;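 note: compound exposure lasted 3 days before fixation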;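 for nuclei count: percent of the per-plate median nuclei count of sample wells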); conditions: exon1htt(103Q)mCFP cell line, aggregate imaging, at 2 µM; inhibition of aggregation: stronger effect = higher value; nuclei count: measured here: cell count, toxicity
# [3] = inhibitors of E-selectin induction by TNFa, primary screen, imaging, HUVEC, immunofluorescence, MLSMR starter and 10KST1 sets (AID 487;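 active = visually confirmed hit in the image check and inhibition above 20%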;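 for inhibition: signal is fraction of cell area covered by stained E-selectin grains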;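 for nuclei count: 100% = median nuclei count of all wells on the same plate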); conditions: HUVEC TNFalpha-induced E-selectin immunofluorescence imaging, at 2 µM; inhibition: stronger effect = higher value; nuclei count: measured here: cell number, toxicity
# [4] = biological target: Voltage-gated potassium channel subunit beta-2 (Rattus norvegicus) (UniProt P62483); test: KvBeta enzyme negative modulators, primary screen, biochemical, NADPH fluorescence (AID 622;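 active = fluorescence slope higher than the sample average by over 3 SD, cut at about -0.22 in these data, passing the limit was not always enough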;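 note: slope of raw intensity against log time taken from 70 to 1610 s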); conditions: recombinant KvBeta, 4-cyanobenzaldehyde reduction, at 10 µM, stronger effect = higher value
# Voltage-gated potassium channel subunit beta-2 (Rattus norvegicus), sequence (P62483 whole entry, looked up): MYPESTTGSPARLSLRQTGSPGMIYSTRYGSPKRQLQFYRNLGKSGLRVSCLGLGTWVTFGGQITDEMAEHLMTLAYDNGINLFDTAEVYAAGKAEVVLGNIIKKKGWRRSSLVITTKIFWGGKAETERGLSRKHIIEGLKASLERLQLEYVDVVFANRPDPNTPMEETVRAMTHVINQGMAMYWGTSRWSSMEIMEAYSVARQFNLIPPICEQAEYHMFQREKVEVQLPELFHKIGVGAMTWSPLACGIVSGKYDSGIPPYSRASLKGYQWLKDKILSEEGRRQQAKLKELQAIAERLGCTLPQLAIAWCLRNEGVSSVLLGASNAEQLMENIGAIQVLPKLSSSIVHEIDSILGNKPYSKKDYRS
# [5] = biological target: Voltage-gated potassium channel subunit beta-2 (Rattus norvegicus) (UniProt P62483); test: KvBeta positive modulators, primary screen, biochemical, NADPH fluorescence (AID 623;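 active = NADPH fluorescence slope more negative than the mean of all samples by about 3 SD, 99.7% confidence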;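 note: fluorescence intensity change per second fitted from 20 to 320 s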); conditions: Recombinant KvBeta, NADPH fluorescence decrease slope, 10 min; at 10 µM; stronger effect = lower value
# [6] = biological target: Alpha-2C adrenergic receptor (Homo sapiens) (UniProt P18825); test: modulators of alpha2C/GIRK thallium flux, primary screen, cell-based, HEK293 alpha2C/GIRK1/2 (AID 624;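 active = fluorescence slope after compound addition differing from the mean of all screened samples at 99.7% confidence, in either direction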;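 note: slope of fluorescence ratio to pre-addition baseline per second over 15 to 24 s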); conditions: thallium flux BTC fluorescence, at 10 µM, actives lie on both sides
# Alpha-2C adrenergic receptor (Homo sapiens), sequence (P18825 whole entry, looked up): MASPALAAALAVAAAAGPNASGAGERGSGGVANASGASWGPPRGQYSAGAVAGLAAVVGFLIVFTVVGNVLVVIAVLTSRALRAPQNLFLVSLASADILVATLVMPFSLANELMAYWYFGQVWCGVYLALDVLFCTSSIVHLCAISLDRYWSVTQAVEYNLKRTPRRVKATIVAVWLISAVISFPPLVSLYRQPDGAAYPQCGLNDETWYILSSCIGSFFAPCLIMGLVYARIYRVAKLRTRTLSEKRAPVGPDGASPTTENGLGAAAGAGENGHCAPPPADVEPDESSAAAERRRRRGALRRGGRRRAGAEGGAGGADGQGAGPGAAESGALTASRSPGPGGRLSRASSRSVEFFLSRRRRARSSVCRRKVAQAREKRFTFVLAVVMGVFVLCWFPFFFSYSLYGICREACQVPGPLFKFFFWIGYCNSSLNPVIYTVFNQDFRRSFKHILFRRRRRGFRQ
# [7] = inhibitors of Sendai virus-induced IRF3 signaling, primary screen, TLR/RLR signaling modifier project, cell-based, Sendai virus stimulus, luciferase, 10K MLSCN set (AID 602276); conditions: HEK293 RL24 IRF3 luciferase reporter, at 10 µM, stronger effect = higher value;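 note: firefly luciferase from ISG56 promoter only with Renilla not read in this screen; 0% = Sendai virus plus DMSO and 100% = medium plus DMSO without virus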
# [8] = inhibitors of poly I:C-induced TLR3 signaling, primary screen, cell-based, poly I:C stimulus, luciferase, 10K MLSCN set (AID 602277;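 active = inhibition of the reporter signal at or above 50%; inactive = inhibition below 50%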); conditions: HEK293-TLR3 RL24 IRF3 luciferase reporter, at 10 µM, stronger effect = higher value
SMILES,cell count [1],inhibition [1],inhibition of aggregation [2],nuclei count [2] [%],inhibition [3],nuclei count [3] [%],fluorescence slope [4],NADPH fluorescence slope [5],slope [6],inhibition [7],inhibition [8]
Cc1ccc(NC(=O)CN(c2ccc3c(c2)OCO3)S(=O)(=O)c2c(C)n[nH]c2C)cc1,768,-12.5% (inactive),-29.4% (inactive),108,-39.7% (inactive),101,-0.42 (inactive),-5.2e-05 (inactive),0.00614 (inactive),6.09% (inactive),17.9% (inactive)
COc1ccc(C)cc1NC(=O)CSc1nnnn1Cc1ccccc1,709,-1.6% (inactive),-27.3% (inactive),107,8.3% (inactive),124,-0.528 (inactive),-1.1e-05 (inactive),0.00685 (inactive),-7.12% (inactive),13.4% (inactive)
COc1ccc(N2CCN(Cc3nc4c(c(=O)[nH]c(=O)n4C)n3CC(C)=O)CC2)cc1,682,0.5% (inactive),-29.1% (inactive),126,-37.3% (inactive),119,-0.578 (inactive),-2.9e-05 (inactive),0.00484 (inactive),4.33% (inactive),29.5% (inactive)
CCN(C1CCCCC1)S(=O)(=O)c1ccc(OC)c(C)c1,862,-3.6% (inactive),9.9% (inactive),98.1,-104% (inactive),128,-0.498 (inactive),-2.3e-05 (inactive),0.00415 (inactive),-0.395% (inactive),28.2% (inactive)
CCCSc1nc(N)c(C#N)c(-c2ccc(C)cc2)c1C#N,683,10.1% (inactive),-10.3% (inactive),104,-31.9% (inactive),141,-0.382 (inactive),-6.2e-05 (inactive),0.00536 (inactive),3.6% (inactive),9.67% (inactive)
Cc1ccc(-c2nnc(N(C)C(=O)c3ccccn3)s2)cn1,500,6.8% (inactive),-1.4% (inactive),105,-60.4% (inactive),97.9,-0.495 (inactive),-4.7e-05 (inactive),0.00529 (inactive),-13% (inactive),-49% (inactive)
COc1cc(C2c3c(n[nH]c3C)C(=O)N2c2ccc(Br)cc2)ccc1O (stereo not drawn),677,-3.9% (inactive),1.5% (inactive),100,3.2% (inactive),106,-0.408 (inactive),-1.5e-06 (inactive),0.00373 (inactive),8.55% (inactive),24.2% (inactive)
CC(C)(C)Cc1nc(-c2ccccn2)no1,379,0.8% (inactive),-13.5% (inactive),109,-71.1% (inactive),115,-0.44 (inactive),-2.3e-05 (inactive),0.00439 (inactive),-5.86% (inactive),-18.2% (inactive)
CCN(CC)S(=O)(=O)c1ccc(F)c(C(=O)NCCC(C)C)c1,497,-22% (inactive),37.4% (inactive),79.2,-22.3% (inactive),99.2,-0.353 (inactive),-1.6e-05 (inactive),0.00438 (inactive),-18.3% (inactive),-20.2% (inactive)
CC1(C)CC(=O)C(C=NCC2CCNCC2)=C(O)C1,249,-2.1% (inactive),6.8% (inactive),74.8,-10.9% (inactive),116,-0.466 (inactive),-4.9e-06 (inactive),0.00268 (inactive),3.67% (inactive),27.1% (inactive)
CCCCNC(=O)C(C#N)c1nc2ccccc2nc1N1CCCC1 (stereo not drawn),289,-6.5% (inactive),22.5% (inactive),78.4,9% (inactive),52.3,-0.235 (inactive),-1.3e-05 (inactive),0.00359 (inactive),16.3% (inactive),14% (inactive)
COc1ccc(-n2c(Cc3cccn3C)nnc2SCC(=O)NCC2CCCO2)cc1 (stereo not drawn),846,1.8% (inactive),21.3% (inactive),103,-182% (inactive),130,-0.56 (inactive),-3.5e-05 (inactive),0.00701 (inactive),8.65% (inactive),32% (inactive)
C=CCn1c(-c2ccccc2)c[nH]c1=S,544,-9.5% (inactive),-9.3% (inactive),112,8.5% (inactive),101,-0.61 (inactive),-4.2e-05 (inactive),0.00665 (inactive),-33.4% (inactive),-112% (inactive)
COc1ccc(-n2ncc3c(N4CCC(C)CC4)ncnc32)cc1,575,-1.3% (inactive),17.5% (inactive),121,-10.8% (inactive),110,-0.572 (inactive),-5e-05 (inactive),0.00789 (inactive),9.66% (inactive),-67.2% (inactive)
COc1ccccc1NC(=O)CSc1nnc(Cc2cccn2C)n1-c1ccc(F)cc1,508,-7.5% (inactive),30.2% (inactive),86.3,-51.1% (inactive),113,-0.529 (inactive),-2.1e-05 (inactive),0.00524 (inactive),11.3% (inactive),37.8% (inactive)
CCCOc1ccc(S(=O)(=O)NCCCN2CCOCC2)c2ccccc12,402,5.8% (inactive),-33.7% (inactive),106,-43.1% (inactive),118,-0.418 (inactive),-4.8e-05 (inactive),0.00402 (inactive),16% (inactive),13.7% (inactive)
O=C(c1cccnc1)N1CCN(Cc2ccc3c(c2)OCO3)CC1,64,11% (inactive),-2.8% (inactive),88.3,29.2% (inactive),87.6,-0.411 (inactive),-5.6e-05 (inactive),0.00498 (inactive),14.2% (inactive),13.5% (inactive)
CCCc1c(O)nc(SCC(=O)NCCc2ccc(OC)c(OC)c2)[nH]c1=O,581,-10.8% (inactive),5.3% (inactive),73.8,38.4% (inactive),82.7,-0.486 (inactive),-3.3e-05 (inactive),0.00432 (inactive),13.2% (inactive),13.9% (inactive)
CCC(=O)OCCn1c(=O)c2cc3c(=O)n(CCOC(=O)CC)c(=O)c3cc2c1=O,446,0% (inactive),-19% (inactive),94.4,-44.7% (inactive),125,-0.483 (inactive),2.7e-05 (inactive),0.00378 (inactive),-12.3% (inactive),6.39% (inactive)
COCCn1c(CN2CCN(c3cccc(Cl)c3)CC2)nc2c1c(=O)n(C)c(=O)n2C,712,-6.3% (inactive),5.4% (inactive),99.5,-24.9% (inactive),120,-0.582 (inactive),-4e-05 (inactive),0.00601 (inactive),12.7% (inactive),15.3% (inactive)
Cc1ccc(NC(=O)c2cc(-c3ccc(C)o3)nc3ccccc23)nc1,414,6.3% (inactive),-7.9% (inactive),113,21.6% (inactive),106,-0.12 (active),9.6e-06 (inactive),0.00591 (inactive),-2.84% (inactive),-17% (inactive)
O=c1c2c(-c3ccccc3)csc2nc2n1CCC2,518,-18.3% (inactive),-0.8% (inactive),87,20.1% (inactive),144,-0.588 (inactive),-8.9e-06 (inactive),0.00513 (inactive),-15.3% (inactive),1.9% (inactive)
COc1ccc(-c2c(C(F)(F)F)oc3c(CN4CCN(C)CC4)c(O)ccc3c2=O)cc1,555,7.7% (inactive),-14% (inactive),91.6,0.6% (inactive),112,-0.421 (inactive),2.5e-05 (inactive),0.00536 (inactive),-6.41% (inactive),8.59% (inactive)
O=C(NCc1cccnc1)C1c2ccccc2C(=O)N1Cc1ccco1 (stereo not drawn),408,4.7% (inactive),7% (inactive),115,50.4% (inactive),113,-0.595 (inactive),-1.9e-05 (inactive),0.00603 (inactive),5.3% (inactive),11% (inactive)
COc1ccc(OC)c(S(=O)(=O)N2c3ccccc3CC2C)c1 (stereo not drawn),609,-6.3% (inactive),4.4% (inactive),84.6,-32% (inactive),123,-0.566 (inactive),2.6e-06 (inactive),0.00606 (inactive),5.85% (inactive),21.2% (inactive)
COCCOC(=O)c1c(C)oc2ccc(NS(=O)(=O)c3ccc(F)cc3)cc12,381,2.5% (inactive),4.7% (inactive),123,30.2% (inactive),93,-0.613 (inactive),2.2e-06 (inactive),0.00626 (inactive),14.6% (inactive),25.3% (inactive)
CC(NC(=O)OC(C)(C)C)C(=O)N1CCCC1C(=O)NC(Cc1ccccc1)C(N)=O (stereo not drawn) (Boc-Ala-Pro-Phe-NH2; configuration not given here),220,9.7% (inactive),-15.1% (inactive),85.5,-30.7% (inactive),93.1,-0.498 (inactive),-3.8e-06 (inactive),0.00536 (inactive),19.8% (inactive),22.4% (inactive)
CCOC(=O)c1ccccc1NC(=O)c1cccnc1,381,5.5% (inactive),-28.4% (inactive),117,-167% (inactive),135,-0.504 (inactive),2.4e-05 (inactive),0.00744 (inactive),-0.374% (inactive),10.8% (inactive)
